TDP1 cell CPT: qHTS for Inhibitors of human tyrosyl-DNA phosphodiesterase 1 (TDP1): qHTS in cells in presence of CPT. chicken DT40 Tdp1-/-;hTDP1 cells + 20 nM CPT, ATP luminescence, 48 h. Potency, µM (doses to about 46.2 µM), for the others: at the highest dose activity change, negative = growth inhibition, most hits filed as inhibitors. 420,000 compounds, 12% hits. AID 686979, 2013; further: potency means the concentration at half of the fitted maximal effect; nearly all actives have a fitted effect of over 55% in size
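Chicken DT40 Tdp1-/- cells complemented with human TDP1, 400 cells/well, exposed to compounds plus 20 nM camptothecin for at least 48 h at 37 C; viability read as ATP content by CellTiter-Glo luminescence.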
TDP1 cell noCPT: qHTS for Inhibitors of human tyrosyl-DNA phosphodiesterase 1 (TDP1): qHTS in cells in absence of CPT; DT40 Tdp1-/- hTDP1 cells, no CPT, ATP luminescence, 48 h; Potency, µM (highest dose often 46.2 µM), inactives show at the highest dose activity change, negative = growth inhibition, most hits filed as inhibitors; 420,000 compounds, 15% hits; AID 686978, 2013; further: potency means the concentration at half of the fitted maximal effect; nearly all actives have a fitted effect of over 55% in size
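DT40 Tdp1-/-;hTDP1 cells, no CPT (DMSO vehicle only), 400 cells/well; compounds pin-transferred; ≥48 hr, 37 °C; CellTiter-Glo 30 min RT dark, luminescence read.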
RORg inh: qHTS for inhibitors of ROR gamma transcriptional activity; AID 2551, 2010; Nuclear receptor ROR-gamma (Mus musculus), P51450; 310,000 compounds, 5.4% hits; Potency, µM (top dose mostly 53.6 µM), for the others: at the highest dose activity change, negative = inhibition, usual class: inhibitors; Drosophila S2 Gal4-RORgamma UAS-luciferase reporter, 20 h; further: potency means the concentration at half of the fitted maximal effect; nearly all actives have a fitted effect of over 60% in size
Target sequence (P51450 whole entry, looked up, the tested form may be a part): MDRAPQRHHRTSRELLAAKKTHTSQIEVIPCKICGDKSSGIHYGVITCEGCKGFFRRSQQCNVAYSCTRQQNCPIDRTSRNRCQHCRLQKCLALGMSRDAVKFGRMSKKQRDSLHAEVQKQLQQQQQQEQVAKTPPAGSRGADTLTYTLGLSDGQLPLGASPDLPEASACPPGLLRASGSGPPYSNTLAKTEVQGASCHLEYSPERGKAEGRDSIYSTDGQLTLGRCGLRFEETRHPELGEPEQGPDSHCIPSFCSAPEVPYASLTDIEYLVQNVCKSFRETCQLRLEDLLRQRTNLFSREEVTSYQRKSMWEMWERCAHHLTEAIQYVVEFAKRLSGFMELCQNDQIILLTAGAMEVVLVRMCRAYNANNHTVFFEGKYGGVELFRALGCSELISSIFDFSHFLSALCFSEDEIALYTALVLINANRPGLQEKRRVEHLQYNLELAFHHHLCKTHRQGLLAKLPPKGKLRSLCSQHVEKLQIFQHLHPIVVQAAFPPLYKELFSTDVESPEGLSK
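Read-out: Photinus luciferase luminescence; inhibitors lower reporter signal. Insect Schneider cells with Gal4-ROR gamma fusion under metallothionein promoter, UAS reporter; 700 uM final copper sulfate induction, 20 hr, ambient temperature.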
IL-1B inflam inh: qHTS for Inhibitors of Inflammasome Signaling: IL-1-beta AlphaLISA Primary Screen | 360,000 compounds, 4.7% hits | AID 743279, 2014 | THP-1 LPS/ATP IL-1B secretion, AlphaLISA, 16 h; stronger effect = lower value | activity change, % at 57.5 µM; in the data active means activity change below about -50%; inconclusive means mostly about -30% to -49%
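THP-1 cells pretreated 1 hr with compounds (up to 57.5 uM final), then stimulated with LPS (250 ng/mL final) plus ATP (1.25 mM final); secreted IL-1B measured by AlphaLISA after 16 hr, decreased signal indicating inhibition.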
Gal4-VP16 FLuc: VP16 counterscreen qHTS for inhibitors of ROR gamma transcriptional activity; Drosophila S2 Gal4-VP16 UAS-luciferase, luminescence, 20 h; Potency, µM (top dose mostly 53.6 µM), without a hit: at the highest dose activity, negative = inhibition, usual class: inhibitors; 310,000 compounds, 3.5% hits;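 further: Gal4-VP16 expression switched on by copper sulfate through the metallothionein promoter; potency means the concentration at half of the fitted maximal effect; nearly all actives have a fitted effect of over 50% in size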
ELG1 repair inh: qHTS screen for small molecules that inhibit ELG1-dependent DNA repair in human embryonic kidney (HEK293T) cells expressing luciferase-tagged ELG1; 330,000 compounds, 2.3% hits; Potency, µM (titrated, usually from 46.1 µM), for the others: top-dose activity change, negative = inhibition, hits mostly inhibitors; HEK293T ELG1-luciferase reporter, luminescence, 16 h; DNA damage induced by 5-fluorouridine; further: potency means the concentration at half of the fitted maximal effect; nearly all actives have a fitted effect of over 55% in size
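DMSO vehicle served as the neutral condition. Each well held 2,000 cells given 5-fluorouridine plus compound; after 16 hr at 37 °C/5% CO2, ONE-Glo was added and luciferase measured 30 min later.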
Numbers without * were called inactive; ? = inconclusive; . = no result given; [ ] = remark or other dose. In the library only some 21% were active in any assay of this set; here they are far more common. Unless noted, the call rests on the fitted dose curve; in most records, active means well fitted curve in the direction sought with a large enough effect; inconclusive means small, poorly fitted or top-dose-only effect, or another doubt; inactive means no such curve, though single readings can be large; an effect the other way counts as inactive or inconclusive. On the % scale 0 is the no-effect control and ±100 the full control effect.

SMILES	TDP1 cell CPT	TDP1 cell noCPT	RORg inh	IL-1B inflam inh	Gal4-VP16 FLuc	ELG1 repair inh
COc1ccc(NC(=O)c2cc(-c3ccccc3Cl)on2)cc1OC	-5.5%	-2.6%	5.4%	-27.5	-7.1%	?
O=C(Nc1ccccc1C(F)(F)F)N1CCOc2ccc(Cl)cc21	10.4%	1.9%	.	.	.	.
O=C(CSc1nc(-c2ccco2)cc(C(F)(F)F)n1)NC1CCCC1	20.6µM*	?	-23.4%	-6.2	-1.7%	-12.2%
Cc1ccc(S(=O)(=O)N(C)/N=C/c2ccc(N(C)C)cc2)cc1	-17.0%	?	4.5%	-14.9	-0.2%	?
Cc1cc(C)cc(NC(=O)CSc2nccn2-c2ccccc2)c1	?	23.1µM*	.	.	.	.
CCOc1ccc(N=C2NN=C(c3cc(C)n(CC4CCCO4)c3C)CS2)cc1 (stereo unspecified)	?	23.1µM*	29.0%	23.1	-9.5%	0.9%
CCN(CC)C1=CC2=CC(=C(C#N)C#N)CCC2CC1 (stereo unspecified)	-13.8%	?	-5.2%	-2.0	-13.3%	-8.4%
COCc1cc(C)nc(OCC(=O)N/N=C/c2ccccc2O)c1C#N	?	?	15.8µM*	128.1	-7.1%	?
COc1ccccc1CNC(=O)Cc1c(C)c2c(cc(C)c3c(C)c(C)oc32)oc1=O	-3.6%	0.2%	.	.	.	.
CCC(CN(C)C)Oc1cc(NCc2ccccc2)c2ncn(C(C)C)c2c1 (stereo unspecified)	25.9µM*	?	.	15.3	.	3.2%
Cc1ccc(CNC(=O)c2nc(S(=O)(=O)Cc3ccc(C)cc3)ncc2Cl)cc1	5.8µM*	3.26µM*	.	.	.	.
COc1ccc(NC(=O)CNc2ccc(OC)c(S(=O)(=O)N3CCOCC3)c2)cc1	-0.7%	4.1%	.	3.6	.	.
OCCCc1nc2ccccc2n1Cc1ccccc1	?	-0.9%	16.2%	11.6	-1.7%	0.2%
O=C(CN1CCc2ccccc2C1)Nc1ccc(OC(F)(F)F)cc1	11.8%	-22.0%	22.3%	-64.7*	-4.0%	?
O=C(OC1CC2CC1[C@H]1CCCCN1C2=O)N1CCN(C(=O)c2ccccc2)CC1 (stereo partly specified)	1.8%	?	.	18.1	.	.
O=c1c2oc3ccccc3c2[nH]c(=S)n1-c1ccccc1	8.5%	-2.5%	?	26.7	5.01µM*	11.2%
CC(O)CN(CC(C)O)c1ccc2c(c1)Cc1cc([N+](=O)[O-])ccc1-2 (stereo unspecified)	18.4µM*	14.6µM*	.	?	.	.
COc1ccc(/C(=N/Nc2ncnc3ccccc23)C(=O)O)cc1	20.6µM*	?	0.282µM*	45.4	0.501µM*	?
COc1ccccc1NC(=O)CC1SC(=N)N(c2ccccc2)C1=O (stereo unspecified)	-16.7%	?	5.7%	-7.4	-3.0%	-3.8%
CC(C)COC(=O)N(C)C[C@H]1OCc2cnnn2CCCC(=O)N([C@@H](C)CO)C[C@H]1C	-5.9%	-5.5%	.	26.7	.	.
O=C(C#Cc1cccc([N+](=O)[O-])c1)c1ccccc1	.	.	2.82µM*	.	3.16µM*	?
Cc1onc(-c2ccccc2Cl)c1C(=O)NCCn1c(C)cc2ccccc21	?	29.1µM*	2.2%	-9.8	4.6%	-23.6%
CC(=O)c1cccc(NC(=S)NC(=O)Cc2ccc(Cl)cc2)c1	-2.6%	-4.4%	10µM*	32.2	?	0.0%
CCCCc1ccc(NC(=O)C2CCCC2)cc1	?	?	.	-67.4*	.	.
Cc1ccc(C)c(NC(=O)CSc2c(C)cnc3c2c(=O)n(C)c(=O)n3C)c1	4.4%	7.4%	.	.	.	.
SMILES	TDP1 cell CPT	TDP1 cell noCPT	RORg inh	IL-1B inflam inh	Gal4-VP16 FLuc	ELG1 repair inh
CC(NC(=O)c1ccccc1)c1nc2ccccc2n1Cc1ccc(Cl)cc1 (stereo unspecified)	-19.7%	-26.0%	.	.	.	.
Cc1cccc(/C=N\NC(=O)c2ccc(Cl)cc2)c1O	4.61µM*	?	6.31µM*	118.4	12.6µM*	?
COc1ccc(-c2csc(NC(=O)CN3C(=O)NC4(CCCC4)C3=O)n2)c(OC)c1	?	?	.	?	.	3.3%
CCc1cc(C(=O)N2CCCC(C(=O)c3cccc(OC(C)C)c3)C2)n(C)n1 (stereo unspecified)	16.4µM*	18.4µM*	?	24.1	-3.4%	?
O=C(NC1=C(Nc2ccc(F)cc2)C(=O)c2ccccc2C1=O)c1ccc(Cl)cc1	20.6µM*	?	-37.6%	29.7	?	-10.3%
COc1ccc(CCN(Cc2cccs2)S(=O)(=O)c2ccc(S(=O)(=O)N3CCC(C)CC3)cc2)cc1OC	-28.0%	?	-13.9%	7.3	-3.6%	3.4%
CCOC(=O)c1ccc(NC(=O)CSc2nc3ccccc3c(=O)n2CCNC(C)=O)cc1	-4.5%	-17.5%	.	.	.	.
Cn1cc(C(=O)c2ccc(Cl)cc2)cc1-c1nc2ccccc2n1C	13µM*	18.4µM*	?	-72.0*	?	?
COc1ccc(C2CC(=O)CCN2S(=O)(=O)c2ccc(C)cc2)cc1 (stereo unspecified)	?	?	.	13.4	.	.
CCCCCn1c(=O)[nH]c2cc(C(=O)Nc3cc(OC)cc(OC)c3)ccc2c1=O	13µM*	23.1µM*	.	.	.	.
CN(CCO)C(=O)c1cn(C2CCN(Cc3c(F)cccc3Cl)CC2)nn1	-16.2%[9.04 µM]	-8.9%	.	.	.	.
CC1(C)COC(/C=C/c2ccc([N+](=O)[O-])cc2)=N1	?	16.4µM*	-32.3%	-102.2*	?	?
Cc1ccc2sc(NNC(=O)c3cc(-c4cccs4)nc4ccccc34)nc2c1C	.	.	4.47µM*	.	17.8µM*	?
CC[C@@]1(C(=O)OC)N[C@H](CN(C)C(=O)C2CCCCC2)[C@@H]2C(=O)N(Cc3ccccc3)C(=O)[C@@H]21	1.1%	-1.1%	.	-5.0	.	-1.0%
